CHX counter: Cycloheximide Counterscreen for Small Molecule Inhibitors of Shiga Toxin; cell reporter, cycloheximide protein synthesis inhibition counterscreen; AID 2314, 2010; actives 12% (n = 300,000); max response, %; in the data active = max response mostly above about 13%, no sharp cut-off; inactive = mostly below about 14%; also: read at 38.3 µM for the half of the compounds with a filed dose
Shiga inhibitor: A qHTS for Small Molecule Inhibitors of Shiga Toxin; Vero cells, Shiga toxin protein synthesis inhibition reporter; inhibition, % at 38.7 µM; actives 9.2% (n = 290,000); AID 2315, 2010; in the data active = inhibition mostly above about 28%, no sharp cut-off; inactive = mostly below about 43%
HCMV antiviral: qHTS Assay for inhibitors of the human cytomegalovirus (HCMV). HFF cells, HCMV-luciferase reporter, 72 h; hits give low values. activity change, negative = inhibition, % at 57.5 µM. actives 4.5% (n = 410,000). AID 1259415, 2018; in the data active = activity change below about -60%; inconclusive = no clear call, values can overlap the other calls; inactive = above about -39%
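Compounds were evaluated in HFFs infected with an HCMV luciferase reporter virus (MOI 1 PFU/cell). Luciferase in lysates collected 72 h post infection served as the replication measure.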
HCV inhibitor: qHTS Assay for Inhibitors of Hepatitis C Virus (HCV); Huh7.5.1 HCVcc-Cre infection, luciferase reporter, 44 h; Potency, µM (doses to about 41.8 µM), hits mostly inhibitors; actives 3.4% (n = 340,000); AID 651820, 2012
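Seed cells (1,000/well) for 4 h; treat with compound and infect with HCVcc-Cre, moi about 0.5. Incubate 44 h, then detect luciferase activity.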
Pf growth 96h: Primary qHTS for delayed death inhibitors of the malarial parasite plastid, 96 hour incubation; Potency, µM (series often up to 28.7 µM), hits mostly inhibitors; P. falciparum luciferase reporter growth, 96 h; actives 6.9% (n = 320,000); AID 504834, 2011
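Parasite growth measured via integrated firefly luciferase reporter in P. falciparum. Infected erythrocytes at 2% hematocrit, 0.05% parasitemia final were treated 96 hours at 37 C under 5% CO2, and luminescence was read.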
Pf growth 48h: Primary qHTS for delayed death inhibitors of the malarial parasite plastid, 48 hour incubation | P. falciparum luciferase growth in erythrocytes, 48 h | Potency, µM (top dose mostly 28.7 µM), usual class: inhibitors | AID 504832, 2011 | actives 5.9% (n = 310,000)
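In quantitative HTS format, infected erythrocytes bearing luciferase-reporter parasites were treated for a single generation at 37 C. Luminescence after adding detection reagent served as the growth measure.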
Large screens that a line does not name were inactive; ! = not confirmed by another sample. A selection: hits, their analogues and other compounds. The true share with any hit is near 21%. Unless noted, calls follow the shape of the dose curve; as a rule, active = well fitted inhibition curve with a large enough effect; inconclusive = small, poorly fitted or top-dose-only effect, or another doubt; inactive = no such curve, though single readings can be large or run the other way.

Cc1cccc2cc3c(N)c(C(=O)N4CCOCC4)sc3nc12	CHX counter 50, Shiga inhibitor 115, HCV inhibitor inconclusive
NNC(=O)c1ccc2ccccc2n1	none
CC(C)(C)CN1CCN(Cc2cc3ccccc3[nH]2)CC1CCO (stereo not drawn)	Pf growth 96h 5.2µM
CCOC(=O)c1ccc(N2C(=O)c3n[nH]c(-c4cccs4)c3C2c2cccc(F)c2)cc1 (stereo not drawn)	none (no result: CHX counter, Shiga inhibitor, HCV inhibitor, Pf growth 96h, Pf growth 48h)
CCOC(=O)c1ccc(COC(=O)c2ccc3c(c2)-c2ccccc2C3=O)cc1	HCMV antiviral inconclusive
CC(C)(C)CNCc1ccccc1NC(=O)OC(C)(C)C	none (no result: CHX counter, Shiga inhibitor, HCV inhibitor, Pf growth 96h, Pf growth 48h)
CC(=O)c1c(C)[nH]c(C(=O)CSc2nnc(C3CCCCC3)n2N)c1C	Pf growth 48h 2.1µM (no result: Pf growth 96h)
COc1cc(OC)cc(C(=O)Nc2ccc(C(=O)c3ccncc3)cc2)c1	HCV inhibitor inconclusive, Pf growth 96h inconclusive
COc1ccc(C(=O)Nc2cnc3ccccn3c2=O)cc1	CHX counter 46, Shiga inhibitor 97, Pf growth 96h inconclusive
CS(=O)(=O)c1ccc(-c2nnn(CC(=O)N3CCCCC3)n2)cc1	Pf growth 96h 11.7µM
N=c1c2c(-c3ccccc3)c(-c3ccccc3)oc2ncn1CCCN1CCOCC1	HCV inhibitor inconclusive, Pf growth 96h 12µM, Pf growth 48h 13µM
COc1ccccc1Cn1cc(C(=O)c2ccc(F)cc2)c(=O)c2cc3c(cc21)OCO3	none (no result: CHX counter, Shiga inhibitor, HCV inhibitor, Pf growth 96h, Pf growth 48h)
FC(F)(F)c1nnc(-c2ccccc2)nc1N1CCOCC1	none
CCc1c(C)c2c(C)nn(-c3ccccc3)c2[nH]c1=O	none
Cc1ccc(C(CNS(=O)(=O)c2ccc(Br)cc2)N2CCN(C)CC2)cc1 (stereo not drawn)	HCV inhibitor 8.9µM, Pf growth 96h inconclusive, Pf growth 48h inconclusive (no result: CHX counter, Shiga inhibitor)
Cc1ccc(S(=O)(=O)CCc2nc3ccccc3[nH]2)cc1C	Pf growth 96h inconclusive, Pf growth 48h inconclusive
COc1ccc(N2C(=O)/C(=C/c3ccc([N+](=O)[O-])cc3)C=C2c2ccccc2)cc1	HCMV antiviral -101, HCV inhibitor inconclusive, Pf growth 96h 13µM, Pf growth 48h inconclusive
CSc1ccccc1NC(=O)c1cnccn1	CHX counter 21.0
O=C(C[C@@H]1C/C=C\C[C@H](Cc2ccc(F)cc2)C(=O)OC[C@H]2CCCN2C1=O)NCCO	none (no result: CHX counter, Shiga inhibitor, Pf growth 96h, Pf growth 48h)
COc1cc(C(C[N+](=O)[O-])c2c(C)cc3ccccn23)ccc1O (stereo not drawn)	HCMV antiviral -64.4, HCV inhibitor inconclusive, Pf growth 96h inconclusive, Pf growth 48h inconclusive
CCOc1ccc(CN2CCN(CC3=Cc4cccc(OC)c4OC3)CC2CCO)cc1 (stereo not drawn)	HCV inhibitor 10µM, Pf growth 96h inconclusive, Pf growth 48h 10.4µM
COc1ccc2oc(C(F)(F)C(F)(F)F)cc(=O)c2c1	Pf growth 48h inconclusive
CCCCCNS(=O)(=O)c1cc(C)ccc1OC	Pf growth 96h 12µM
Cn1c(COc2ccc(Cl)cc2Cl)nnc1SCC(=O)NCC1CCCO1 (stereo not drawn)	none
COc1ccc(C(=O)c2oc3ccccc3c2NC(=O)c2nc(SC)ncc2Cl)cc1Cl	none (no result: CHX counter, Shiga inhibitor, HCV inhibitor, Pf growth 96h, Pf growth 48h)
CCn1c(N)c(C(=O)NCCOC)sc1=S	none (no result: Pf growth 48h)
Cn1cccc1/C=C1\SC(=O)N(c2ccccc2)C1=O	CHX counter 52.2, Shiga inhibitor 63.2, HCV inhibitor inconclusive
CCC(=O)OCC(=O)[C@@]1(OC(=O)CC)[C@@H](C)C[C@@H]2[C@H]3CCC4=CC(=O)C=C[C@]4(C)[C@@]3(F)[C@@H](O)C[C@@]21C	none (no result: HCMV antiviral, HCV inhibitor, Pf growth 96h, Pf growth 48h)
CSc1cccc(NC(=O)Nc2ccc(Cl)cc2)c1	Pf growth 96h inconclusive, Pf growth 48h inconclusive
CCCS(=O)(=O)N1CCC(C(=O)N2CCOCC2)CC1	Pf growth 96h inconclusive
COc1ccc(N2CCN(c3oc(/C=C/c4cc(OC)c(OC)c(OC)c4)nc3C#N)CC2)cc1	none (no result: CHX counter, Shiga inhibitor, HCV inhibitor, Pf growth 96h, Pf growth 48h)
Cc1cccc(-n2c(SCC(=O)N3CC(=O)Nc4ccccc43)nc3ccccc3c2=O)c1C	HCMV antiviral -64.5, HCV inhibitor inconclusive, Pf growth 96h 3.7µM, Pf growth 48h inconclusive
Cc1cccc(C(=O)Nc2ccc3c(c2)nc(C)n3C)c1	CHX counter 39, Shiga inhibitor 41, HCMV antiviral -102
C[C@H](NC(=O)[C@H]1N2C(=O)c3ccccc3C2SC1(C)C)C(=O)N1CCCCC1 (stereo partly drawn)	none
COc1ccc(CNC(=O)CC2C(=O)NCCN2CC(C)(C)C)c(OC)c1 (stereo not drawn)	HCMV antiviral inconclusive, Pf growth 96h 10.4µM
Cc1ccc2c(c1)cc1c(=O)n(Cc3ccc(Cl)cc3)nc(C)n12	none (no result: CHX counter, Shiga inhibitor, HCV inhibitor, Pf growth 96h, Pf growth 48h)
CC1(C)N=C(SCC(=O)Nc2ccc(Cl)cc2)C(c2ccc(Cl)cc2)=N1	HCV inhibitor 12.6µM (no result: Pf growth 96h, Pf growth 48h)
CCOc1ccc(CNc2nc3ccccc3n2C)cc1	CHX counter 38.8, Pf growth 96h inconclusive (no result: Shiga inhibitor)
C[C@H](NC(=O)c1nc[nH]c1C(=O)N[C@@H](Cc1ccccc1)C(=O)OCc1ccccc1)C(=O)OC(C)(C)C	Pf growth 96h inconclusive, Pf growth 48h 7.4µM
Nc1nc(COC(=O)C2CCN(C(=O)c3ccc(Cl)cc3)CC2)nc(Nc2ccccc2)n1	Pf growth 96h inconclusive, Pf growth 48h inconclusive (no result: CHX counter, Shiga inhibitor)
CCc1ccc(CNc2ccc3c(c2)ncn3C(C)(C)C)cc1	CHX counter 39.5, Shiga inhibitor 93.6, HCMV antiviral -64.4!
CCc1ccc(/C=C/C(=O)c2c(C)cc(C)[nH]c2=O)cc1	HCMV antiviral -95, HCV inhibitor inconclusive, Pf growth 48h 9.3µM
COc1ccccc1C(=O)COC(=O)CN1C(=O)c2ccccc2C1=O	none
Cc1ccc(NCC(=O)N/N=C\C(Br)=C\c2ccccc2)cc1	HCMV antiviral inconclusive, HCV inhibitor inconclusive (no result: Pf growth 48h)
Cc1cc(NS(=O)(=O)c2ccc(NC(=O)COc3ccccc3[N+](=O)[O-])cc2)no1	Pf growth 96h inconclusive
O=C(Nc1ccccc1C(F)(F)F)n1ncc2cc(Cl)ccc21	none (no result: CHX counter, Shiga inhibitor, HCV inhibitor, Pf growth 96h, Pf growth 48h)
CN(Cc1ccco1)S(=O)(=O)c1ccc(CN2C(=O)c3cccnc3C2=O)s1	none
O=C(CCC(=O)N1CC2CCCN2c2ccccc21)NCc1ccccc1 (stereo not drawn)	none (no result: CHX counter, Shiga inhibitor, HCV inhibitor, Pf growth 96h, Pf growth 48h)
NS(=O)(=O)c1ccc(CNC(=O)c2cc(=O)c3cc(Cl)ccc3o2)cc1	none (no result: Pf growth 48h)
Cc1nc(SC(C)C(=O)c2c(N)n(C)c(=O)n(C)c2=O)c2c(C)c(C)sc2n1 (stereo not drawn)	HCV inhibitor inconclusive, Pf growth 96h inconclusive (no result: CHX counter, Shiga inhibitor)
N#Cc1ccc(COC(=O)c2ccccn2)cc1	none (no result: HCV inhibitor)
O=S(=O)(Nc1ccc(-c2ccc(N3CCCC3)nn2)cc1)c1ccc(Br)cc1	none (no result: CHX counter, Shiga inhibitor, HCV inhibitor, Pf growth 96h, Pf growth 48h)
CC1=Nc2ccccc2/C1=C\c1sc(Nc2ccc(C)cc2)nc1O	HCMV antiviral -89, HCV inhibitor inconclusive, Pf growth 96h 6.6µM, Pf growth 48h inconclusive
